Assay outcomes (PubChem BioAssay)
Most compounds without a hit are left out; they make up all but 5.4% or so of the library.
A3A deaminase: APOBEC3A ssDNA deaminase inhibitors, primary screen, selectivity assay for APOBEC3G inhibitor project, biochemical, FAM/TAMRA oligo cleavage fluorescence; inhibition, % at 20 µM; recombinant A3A, FAM/TAMRA ssDNA deamination fluorescence; AID 493011, 2011; 330,000 tested, 0.41% active;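 active = at least 40% inhibition at 20 µM here, with at most 30% in a related deaminase screen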
Target sequence (P31941 whole entry, looked up): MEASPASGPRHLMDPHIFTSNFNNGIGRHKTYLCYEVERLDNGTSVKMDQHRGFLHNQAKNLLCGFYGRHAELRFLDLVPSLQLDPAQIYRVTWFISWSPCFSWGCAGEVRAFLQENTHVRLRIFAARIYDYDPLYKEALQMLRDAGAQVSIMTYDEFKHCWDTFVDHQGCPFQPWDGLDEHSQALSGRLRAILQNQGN
APOBEC3G inh: APOBEC3G DNA deaminase inhibitors, primary screen, biochemical, fluorescence, single-stranded DNA substrate, uHTS. 330,000 tested, 0.28% active. DNA dC->dU-editing enzyme APOBEC-3G (Homo sapiens), Q9HC16. recombinant A3G, ssDNA deamination FAM/TAMRA fluorescence. inhibition, % at 20 µM;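 active = inhibition of at least 40% at 20 µM, with no more than 30% in the related APOBEC3A deaminase screen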
Target sequence (Q9HC16 whole entry, looked up): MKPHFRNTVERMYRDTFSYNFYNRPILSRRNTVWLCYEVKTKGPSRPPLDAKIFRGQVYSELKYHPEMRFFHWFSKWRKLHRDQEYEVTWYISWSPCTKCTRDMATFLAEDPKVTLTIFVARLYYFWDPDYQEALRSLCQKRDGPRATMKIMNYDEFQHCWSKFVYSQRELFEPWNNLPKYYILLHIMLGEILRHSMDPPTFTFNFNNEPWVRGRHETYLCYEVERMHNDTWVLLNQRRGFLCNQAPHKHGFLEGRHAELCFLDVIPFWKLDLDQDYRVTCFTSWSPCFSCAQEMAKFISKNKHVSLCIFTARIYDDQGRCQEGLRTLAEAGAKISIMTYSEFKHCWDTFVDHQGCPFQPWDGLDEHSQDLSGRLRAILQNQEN
aDG glyco up: activators of alpha-DG glycosylation, primary screen, uHTS, Pro5-aDG cells, AlphaScreen. activation, % at 10 µM. alpha-DG glycosylation AlphaScreen (IIH6); 0% Pro5, 100% B10-LARGE cell signal. 360,000 tested, 0.22% active. AID 624168, 2012;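 active = activation of at least 8% versus controls, or a plate z-score of at least 8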;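 note: Pro5 are CHO cells carrying HIG-tagged alpha-DG that lacks glycosylation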
ALR H2O2 inh: inhibitors of human ALR sulfhydryl oxidase, primary screen, biochemical, H2O2 detection, HRP-luminol luminescence, single point; inhibition, % (test concentration not listed); FAD-linked sulfhydryl oxidase ALR (Homo sapiens), P55789; purified ALR, DTT oxidation; 290,000 tested, 3.8% active;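 active = mean replicate inhibition above about 79%, with every replicate also reaching it, limit read from the data; inconclusive = only one of the two criteria met; inactive = mean below limit and not every replicate reaching it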
Target sequence (P55789 whole entry, looked up): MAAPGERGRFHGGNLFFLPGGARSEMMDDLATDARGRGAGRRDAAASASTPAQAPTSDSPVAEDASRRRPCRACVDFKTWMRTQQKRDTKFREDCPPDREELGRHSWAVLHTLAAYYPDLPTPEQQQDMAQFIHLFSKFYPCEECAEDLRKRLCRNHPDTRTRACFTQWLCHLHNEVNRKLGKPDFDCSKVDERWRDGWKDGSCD
PHOSPHO1 block: PubChem AID 1565; Phosphoethanolamine/phosphocholine phosphatase (Homo sapiens), Q8TCT1; recombinant PHOSPHO1, absorbance phosphatase assay; inhibition, % at 13.3 µM; 290,000 tested, 1.1% active; in the data active = inhibition above about 60%
rCAG binder-1: binders of r(CAG) RNA repeats, primary screen, biochemical, fluorescence; r(CAG) RNA repeat, TO-PRO-1 dye displacement fluorescence; inhibition, % at 3 µM; 370,000 tested, 1.3% active;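 active = inhibition above the plate cutoff, the mean of all test compounds on that plate plus 3 SD, cut at about 35% in these data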;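 note: higher means more dye released from RNA so lower well fluorescence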
rCAG binder conf: small molecules binding CAG repeat RNA – biochemical, fluorescence, confirmation; shares compounds with rCAG binder-1; r(CAG) RNA repeat, TO-PRO-1 dye displacement fluorescence; inhibition, % at 3 µM; 4,300 tested, 70% active;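 active = inhibition above a per-plate cutoff, the mean inhibition of sample wells plus 3 SD, cut at about 35% in these data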;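 note: loss of TO-PRO-1 fluorescence as compound displaces dye from 1x1 AA loop RNA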
dCAG dye counter: displacement of TO-PRO-1 from CAG DNA duplex, counter-screen for rCAG RNA repeat binder project, biochemical, fluorescence, TO-PRO-1 dye, d(CAG) DNA oligo | inhibition, % at 3 µM | shares compounds with rCAG binder-1 | d(CAG) DNA oligo TO-PRO-1 dye displacement | 4,300 tested, 94% active;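 active = inhibition above its plate's cutoff, the mean test-well inhibition plus 3 SD, cut at about 4.8% in these data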;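 note: hits displace the dye from DNA and so lower well fluorescence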
DNA CAG DR: inhibitors of DNA CAG/GTC TO-PRO-1 complex, dose response, counter-screen for rCAG RNA repeat binder project, biochemical, fluorescence, TO-PRO-1 dye; 250 tested, 20% active; IC50, µM; shares compounds with rCAG binder-1; DNA CAG/GTC duplex TO-PRO-1 dye displacement fluorescence; in the data active = IC50 below about 10 µM
dCAG TOPRO ctr: TO-PRO-1 dye complex inhibitors on d(CAG) DNA, dose response, counter-screen, biochemical, fluorescence, late stage; 30 tested, 80% active; shares compounds with rCAG binder-1; AID 720649, 2013; IC50, µM; d(CAG) DNA duplex TO-PRO-1 dye displacement
rCAG binder-2: molecules binding r(CAG) RNA repeats, late stage dose response, late-stage follow-up, biochemical, fluorescence, dose response, powder samples; shares compounds with rCAG binder-1; r(CAG) RNA TO-PRO-1 dye displacement; IC50, µM; 30 tested, 100% active; AID 720651, 2013
Each line names hits and unclear results; the compound was inactive in the other large screens (follow-up assays come after a bar, where shown). Unless noted, the rule behind the calls is not given here.

O=C(O)CSc1c2c(nc3cc(C(=O)Nc4cccc(C(F)(F)F)c4)ccc13)CCC2	ALR H2O2 inh 95.8, rCAG binder-1 71.7 | rCAG binder conf 57.3 | dCAG dye counter 20.6
O=S(=O)(Nc1cccc(S(=O)(=O)N2CCCC2)c1)c1ccc(Cl)cc1	rCAG binder-1 36 (no result: PHOSPHO1 block) | rCAG binder conf inactive | dCAG dye counter 6.5
Cc1nn(-c2ccccc2)c(Cl)c1/C=N/NC(=O)c1ccccc1NS(=O)(=O)c1cccs1	rCAG binder-1 76.1 | rCAG binder conf 79.7 | dCAG dye counter 44.8
Cc1cn([C@H]2C[C@H](O)[C@@H](CNCc3ccc(Oc4cc(-n5cccn5)ncn4)cc3)O2)c(=O)[nH]c1=O	none (no result: A3A deaminase, APOBEC3G inh, ALR H2O2 inh, PHOSPHO1 block)
CCOC(=O)c1ccc(NC(=O)c2c(NC(=O)CCC(=O)O)sc3c2CCCCC3)cc1	rCAG binder-1 43 | rCAG binder conf inactive | dCAG dye counter 10
CCOC(=O)CC[C@@]1(C(=O)OCC)C[C@@H](CC(=O)N2CCN(C(=O)c3ccco3)CC2)C(=O)N2CCCC=C21	none (no result: A3A deaminase, APOBEC3G inh, aDG glyco up, ALR H2O2 inh, PHOSPHO1 block)
Cc1noc(NS(=O)(=O)c2ccc(NC(=O)/C=C/c3ccc(Br)cc3)cc2)c1C	ALR H2O2 inh 91, rCAG binder-1 82 | rCAG binder conf 67 | dCAG dye counter 33
COc1ccc(Nc2c(-c3cccc(OC)c3)nc3nc(C)cc(C)n23)cc1	none (no result: A3A deaminase, APOBEC3G inh, ALR H2O2 inh, PHOSPHO1 block)
C/C(=N\N=C(/N)SC1CC(=O)N(c2ccccc2)C1=O)c1cccs1 (configuration not stated)	rCAG binder-1 41.6 | rCAG binder conf 35.1 | dCAG dye counter 8.3
COC/C=C/C1=CC2=CC(=O)C(C)(OC(=O)C3CCCC3)C(=O)C2=CO1 (configuration not stated)	rCAG binder-1 50 | rCAG binder conf inactive | dCAG dye counter 15
COc1ccc(-c2oc3cc(O)c(OC)c(O)c3c(=O)c2OC)cc1	none
COc1cccc(-n2c(SCc3cc(=O)oc4cc(O)c(O)cc34)nc3ccccc3c2=O)c1	rCAG binder-1 65 (no result: A3A deaminase, APOBEC3G inh) | rCAG binder conf 70 | dCAG dye counter 33
COc1ccc(S[C@]2(C(=O)N3CCOCC3)CC(=O)N(C(=O)c3ccccc3)[C@@H]2c2ccc(OC)cc2)cc1	none (no result: A3A deaminase, APOBEC3G inh, aDG glyco up, ALR H2O2 inh, PHOSPHO1 block)
O=C(CSc1nnc(-c2ccncc2)n1-c1ccccc1)Nc1cccc2ccccc12	none (no result: A3A deaminase, APOBEC3G inh, aDG glyco up, ALR H2O2 inh, PHOSPHO1 block)
CC(=NNC(=O)C(C)SC(C)C(=O)NN=C(C)c1cccnc1)c1cccnc1 (configuration not stated)	none (no result: A3A deaminase, APOBEC3G inh, ALR H2O2 inh, PHOSPHO1 block)
CC1CCN(c2ccc(C(=O)O)cc2NS(=O)(=O)c2ccccc2)CC1	none (no result: A3A deaminase, APOBEC3G inh, aDG glyco up, ALR H2O2 inh, PHOSPHO1 block)
CCCCCCCCCC(=O)N1c2ccccc2NC(=O)C1CC(=O)Nc1ccc(C(=O)O)cc1 (configuration not stated)	rCAG binder-1 74.1 | rCAG binder conf 69.5 | dCAG dye counter 29.5
Cn1cc(CNC(=O)C23CC4CC(CC(C4)C2)C3)cn1	none
CCn1c(CNC(=O)COc2ccc(C(C)C)cc2)nnc1SCC(=O)Nc1ccc(F)cc1	none
COc1ccccc1C(=O)NC1CCCCN(Cc2cccc(Cl)c2)C1=O (configuration not stated)	none (no result: A3A deaminase, APOBEC3G inh, aDG glyco up, ALR H2O2 inh, PHOSPHO1 block)
Cc1ccc(Cc2c(-c3cccc(Br)c3)nc3ccc(Br)cn23)cc1	rCAG binder-1 38 (no result: A3A deaminase, APOBEC3G inh, ALR H2O2 inh, PHOSPHO1 block) | rCAG binder conf inactive | dCAG dye counter 9.7
COc1ccccc1CCn1cnc(-c2cccc(Br)c2)c1C(C)C	none (no result: A3A deaminase, APOBEC3G inh, aDG glyco up, ALR H2O2 inh, PHOSPHO1 block)
CC(C)c1ccc(C2c3[nH]c4ccccc4c3C[C@H]3C(=O)N(c4ccccc4C(=O)N4CCC[C@@H]4C(=O)O)C(=O)N23)cc1 (some centres not stated)	ALR H2O2 inh 98, rCAG binder-1 46 | rCAG binder conf 71 | dCAG dye counter 28 | DNA CAG DR inactive | dCAG TOPRO ctr inactive | rCAG binder-2 1.9
O=[N+]([O-])c1ccccc1S(=O)(=O)Nc1ccc(-c2ccc(N3CCCC3)nn2)cc1	rCAG binder-1 37.0 (no result: ALR H2O2 inh, PHOSPHO1 block) | rCAG binder conf 38.3 | dCAG dye counter 15.9
COc1cc(C)c(C(=O)Oc2cc(C)c(C(=O)O)c(O)c2C)c(OC)c1C	ALR H2O2 inh 89, rCAG binder-1 52 | rCAG binder conf 55 | dCAG dye counter 17
Cc1cccc2cc3c(N)c(C(=O)Nc4ccc(N5CCOCC5)cc4)sc3nc12	none
COc1ccc(C(=O)CSc2nnc(CNC(=O)c3ccc(OC)c(OC)c3)n2C)cc1	none
CSc1ccc(/C=C(\C(=O)O)c2ccc(S(=O)(=O)N3CCCCC3)s2)cc1	ALR H2O2 inh 90, rCAG binder-1 59 | rCAG binder conf 55 | dCAG dye counter 20
COc1ccc(/C=C2\C(=O)NC(=S)N2C(=O)c2ccc(C)cc2)cc1	rCAG binder-1 58 (no result: ALR H2O2 inh) | rCAG binder conf 76 | dCAG dye counter 35
COc1cc(/C=C/C(=O)O)cc(OC)c1OC	none
COC(=O)[C@]12C[C@H](CC(=O)N3CCOCC3)C(=O)N(Cc3ccco3)C1=C[C@H](COCc1ccccc1)O[C@@H]2C	none (no result: A3A deaminase, APOBEC3G inh, aDG glyco up, ALR H2O2 inh, PHOSPHO1 block)
CCc1ccccc1-c1cc(C(C)=O)c2n(c1=O)CCC2	none (no result: A3A deaminase, APOBEC3G inh, aDG glyco up, ALR H2O2 inh, PHOSPHO1 block)
CC(C)CN1C(=O)[C@@]2(CC(=O)N(C)C2c2ccccc2)c2cc(-n3cc(CN(C)C)nn3)ccc21 (some centres not stated)	none (no result: A3A deaminase, APOBEC3G inh, aDG glyco up, ALR H2O2 inh, PHOSPHO1 block)
COc1ccc(N2Cc3cccc(C(=O)N4CCOCC4)c3C2=O)cc1	none
O=C(CCN1C(=O)S/C(=C\c2ccccc2)C1=O)Nc1ccc(S(=O)(=O)Nc2nccs2)cc1	rCAG binder-1 76.8 | rCAG binder conf 73.8 | dCAG dye counter 39.3
Cc1ccc(C2c3[nH]c4ccccc4c3C[C@H]3C(=O)N(c4ccccc4C(=O)N4CCC[C@H]4C(=O)O)C(=O)N23)cc1 (some centres not stated)	ALR H2O2 inh 98, rCAG binder-1 39 | rCAG binder conf 57 | dCAG dye counter 18
